Assay results: PubChem BioAssay (EPA / NIEHS)
Calls of active or inactive are those of the source. How the source made its calls: active means hit-call score of the fitted dose curve at least 0.9, where 1 is the maximum; inactive means score below 0.9.

These molecules were tested against Aryl hydrocarbon receptor (Homo sapiens) (UniProt P35869) (assay: ATG_Ahr_CIS: Attagene CIS-FACTORIAL HepG2 Assay for human Aryl Hydrocarbon Receptor (Ahr) (AID 2282930)). Settings: HepG2 AhR cis-factorial reporter transcription; actives raise or lower the signal.
Chain of Aryl hydrocarbon receptor (Homo sapiens) (P35869 whole entry, looked up): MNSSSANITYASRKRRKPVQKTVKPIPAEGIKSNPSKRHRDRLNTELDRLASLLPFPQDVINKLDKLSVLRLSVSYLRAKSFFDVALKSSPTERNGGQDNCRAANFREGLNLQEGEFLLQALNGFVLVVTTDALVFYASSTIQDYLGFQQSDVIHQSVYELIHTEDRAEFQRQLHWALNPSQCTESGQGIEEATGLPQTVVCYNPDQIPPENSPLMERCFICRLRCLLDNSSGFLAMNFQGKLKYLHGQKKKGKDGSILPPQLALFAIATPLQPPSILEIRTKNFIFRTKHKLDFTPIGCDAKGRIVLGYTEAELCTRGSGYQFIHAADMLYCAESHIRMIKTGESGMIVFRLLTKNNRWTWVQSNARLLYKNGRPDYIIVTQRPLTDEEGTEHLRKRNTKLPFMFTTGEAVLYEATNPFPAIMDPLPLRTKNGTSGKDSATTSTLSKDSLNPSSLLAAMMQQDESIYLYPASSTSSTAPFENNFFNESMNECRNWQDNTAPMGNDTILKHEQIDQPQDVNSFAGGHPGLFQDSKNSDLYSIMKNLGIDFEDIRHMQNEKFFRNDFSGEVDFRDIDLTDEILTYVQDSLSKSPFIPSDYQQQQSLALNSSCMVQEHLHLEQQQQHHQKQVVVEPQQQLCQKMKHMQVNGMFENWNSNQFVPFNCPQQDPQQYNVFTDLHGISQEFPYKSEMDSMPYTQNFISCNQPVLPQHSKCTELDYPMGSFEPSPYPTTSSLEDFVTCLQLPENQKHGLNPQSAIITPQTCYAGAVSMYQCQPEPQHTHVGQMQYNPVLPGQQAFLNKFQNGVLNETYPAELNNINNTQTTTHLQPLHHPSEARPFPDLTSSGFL
Outline: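 HepG2, transient MRTU (cis) transfection, 24 h exposure. RNA → cDNA → PCR → 6-FAM primer extension → HpaI 2 h 37 C → CE. Fit: bidirectional, DMSO baseline.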
In the case of `CCCSP(=S)(OCC)Oc1ccc(SC)cc1` (centres undefined), the outcome is reported as “inactive”.
In the case of `COCC(=O)N(c1c(C)cccc1C)[C@H](C)C(=O)OC`, the outcome is reported as “inactive”.
In the case of `CCOP(=S)(OCC)SCSc1cc(Cl)ccc1Cl`, the outcome is reported as “inactive”.
`C=CC(=O)[O][Sn]([CH2]CCC)([CH2]CCC)[CH2]CCC` was tested, and the AC50 was 0.704 µM (active).
In the case of `N#CS`, the outcome is reported as “inactive”.
With `Cc1cccc(OP(=O)(Oc2cccc(C)c2)Oc2cccc(C)c2)c1` the outcome was “inactive”.
For `C1CN2CCN1CC2`, the outcome was “inactive”.
For `COc1ccc([N+](=O)[O-])cc1O`, the outcome was “inactive”.
`CCC[N+](CCC)(CCC)CCC` was tested, and the outcome was “inactive”.
In the case of `O=c1nc(O)n(Cl)c(=O)n1Cl`, the outcome is reported as “inactive”.
With `O=NN1CCOCC1` the outcome was “inactive”.
In the case of `O=C(O)CC(O)(CC(=O)O)C(=O)O`, the outcome is reported as “inactive”.
In the case of `CCOP(=S)(OCC)SCS(=O)(=O)C(C)(C)C`, the outcome is reported as “inactive”.
With `CC(c1ccc(O)cc1)c1ccc(O)cc1` the outcome was “inactive”.
For `COc1nn(C(=O)NS(=O)(=O)c2ccccc2OC(F)(F)F)c(=O)n1C`, the outcome was “inactive”.
For `CC(C)[N+](=O)[O-]`, the outcome was “inactive”.
In the case of `CC1(C)[C@H](C(=O)O[C@H](C#N)c2cccc(Oc3ccccc3)c2)[C@@H]1/C=C(\Cl)C(F)(F)F`, the outcome is reported as “inactive”.
With `CC1CC(=O)O1` (centres undefined) the outcome was “inactive”.
With `Brc1ccc(Br)cc1` the outcome was “inactive”.
For `CCCCCCCCCCCCCl`, the outcome was “inactive”.
In the case of `O=S(=O)(C(Cl)(Cl)Cl)C(Cl)(Cl)Cl`, the outcome is reported as “inactive”.
`CC(C)(C)c1ccccc1O` was tested, and the outcome was “inactive”.
`O=C(N[C@H]1CN2CCC1CC2)c1ccc2c(c1)OCCO2` was tested, and the outcome was “inactive”.
With `O=C(Cc1ccccc1)OCCc1ccccc1` the outcome was “inactive”.
In the case of `OC[C@@H](O)[C@H]1O[C@@H]2O[C@H](C(Cl)(Cl)Cl)O[C@@H]2[C@H]1O`, the outcome is reported as “inactive”.
With `Oc1c(Cl)cc(Cl)cc1Cl` the AC50 was 62.3 µM (active).
In the case of `C[N+](C)(C)Cc1ccccc1`, the outcome is reported as “inactive”.
For `OC(Cc1ccccc1Cl)(Cn1[nH]cnc1=S)C1(Cl)CC1` (centres undefined), the outcome was “inactive”.
In the case of `CCCCS(=O)(=O)Cl`, the outcome is reported as “inactive”.
In the case of `CC1(C)[C@H](/C=C2\CCSC2=O)[C@@H]1C(=O)OCc1coc(Cc2ccccc2)c1`, the outcome is reported as “inactive”.
In the case of `C=CC(F)(C(F)(F)F)C(F)(F)C(F)(F)F` (centres undefined), the outcome is reported as “inactive”.
With `O=C(CBr)c1ccc(O)cc1` the outcome was “inactive”.
With `C#CCOC(=O)/C=C(C)/C=C/CC(C)CCCC(C)C` (centres undefined) the outcome was “inactive”.
With `CC(C)(C1CCC(O)CC1)C1CCC(O)CC1` (centres undefined) the outcome was “inactive”.
